Our source for the Potency values is PubChem BioAssay (NCATS).

Results filed as inconclusive are left out. Calls of active or inactive are those of the source. The call rests on the fitted dose curve; in most records, active means well fitted inhibition curve with a large enough effect; inconclusive means small, poorly fitted or top-dose-only effect; inactive means flat fitted curve, though single readings scatter.

What all share (assay): qHTS profiling for inhibitors of Plasmodium falciparum proliferation (AID 504749); further: nearly all actives have a fitted effect of over 60% in size
Conditions in all cases: P. falciparum in erythrocytes, SYBR Green DNA, 72 h; series mostly up to 28.7 µM
For orientation: In qHTS, concentration-response curves come from the screen itself.

The test system of experiment [1] is CP260. The method in brief: (§1)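 Three-day growth assay of blood-stage parasites in erythrocytes (0.3% parasitemia, 2.5% hematocrit) at 37 C, 5% CO2, quantified by SYBR Green DNA staining after overnight detergent lysis.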
Experiment [2] concerns CP262. Put shortly:
as §1

The test system of experiment [3] is CP265. Put shortly: as §1
The subject of experiment [4] is CP266. The method in brief: as §1
Experiment [5] concerns CP268. Put shortly:
as §1

In experiment [6] the test system is CP269. The method in brief: as §1
For experiment [7], the system named is CP286. Put shortly:
as §1

For experiment [8], the system named is CP291. Put shortly: as §1
Experiment [9] has as its system CP305. The method in brief: as §1
The test system of experiment [10] is CP315. The method in brief: as §1
Experiment [11] has as its system CP325. Put shortly:
as §1

The subject of experiment [12] is CP329. Put shortly:
as §1

The subject of experiment [13] is CP335. Put shortly: as §1
The subject of experiment [14] is DFO2036. The method in brief: as §1
Experiment [15] relates to DIV14. The method in brief: as §1
Experiment [16] concerns DIV17. The method in brief:
as §1

In experiment [17] the test system is DIV30. The method in brief: as §1
Experiment [18] deals with Dd2. The method in brief:
as §1

Experiment [19] has as its system ECU. Put shortly:
as §1

Experiment [20] relates to CP297. The method in brief: as §1
Potency means the concentration at half of the fitted maximal effect.

As to `c1ccc2[nH]c(-c3cscn3)nc2c1`, the Potency result in experiment [1], in experiment [2], in experiment [3], in experiment [4], in experiment [5] and in experiment [6] was “inactive” in each case. The Potency result in experiment [7], in experiment [8], in [9], in experiment [10], in [11] and in experiment [12] was “inactive” throughout. For the same compound, the Potency entry in experiment [13], in experiment [14], in experiment [15], in experiment [16], in experiment [17] and in experiment [18] was “inactive” each time. Further, the Potency result in experiment [19] is “inactive”.

In the case of `O=c1oc2cc(O)ccc2s1`, the Potency result in experiment [1], in [2], in [3], in experiment [4], in experiment [5] and in [6] was “inactive” in each case. The Potency entry in experiment [7], in experiment [8], in experiment [20], in experiment [9], in [10] and in [11] was “inactive” throughout. Also, the Potency result in [12], in experiment [13], in [14], in experiment [17], in experiment [18] and in experiment [19] was “inactive” throughout.

For the compound `CC1=C(C)C(=O)C(C(CCCCCC(=O)O)c2ccccc2)=C(C)C1=O` (centres undefined), the Potency result in experiment [1], in experiment [2], in experiment [3], in experiment [4], in experiment [5] and in [6] was “inactive” each time. Moreover, the Potency result in experiment [7], in [8], in experiment [9], in experiment [11], in experiment [12] and in [13] was “inactive” each time. Also, the Potency result in [14], in [18] and in experiment [19] was “inactive” each time.

For the compound `Cc1nc2n(c(=O)c1CCN1CCC(c3noc4cc(F)ccc34)CC1)CCCC2`, the Potency result in experiment [2], in experiment [3], in [4], in experiment [5], in [6] and in [8] was “inactive” throughout. Also, the Potency entry in [20], in [9], in experiment [10], in experiment [11], in experiment [12] and in experiment [14] was “inactive” each time. For the same compound, the Potency result in experiment [16], in experiment [17], in experiment [18] and in experiment [19] was “inactive” in each case.

Take `CCC(C)(Oc1ccc(C2(c3ccc(OC(C)(CC)C(=O)O)cc3)CCCCC2)cc1)C(=O)O` (centres undefined): the Potency entry in experiment [2], in experiment [3], in [4], in experiment [5], in [6] and in experiment [7] was “inactive” in each case. In addition, the Potency result in experiment [8], in [20], in experiment [9], in experiment [10], in experiment [11] and in experiment [12] was “inactive” throughout. The Potency entry in experiment [13], in experiment [14], in experiment [15], in experiment [16], in experiment [17] and in experiment [18] was “inactive” throughout. Also, the Potency result in [19] was “inactive”.

As to `O=C(OC1C[C@H]2CC[C@@H](C1)[N+]21CCCC1)C(O)(c1ccccc1)c1ccccc1` (some centres undefined), the Potency in experiment [2] is 4.26 µM (active); in [3], 3.98 µM (active); in [7], 3.98 µM (active); in experiment [9], 4.26 µM (active); in experiment [12], 4.78 µM (active); in [13], 4.26 µM (active). Further, the results for the Potency in experiment [17], in [18] and in experiment [19] were 4.78 µM (active), 0.0891 µM (active) and 5.01 µM (active), respectively.

Consider `Cc1cc(C2CCCCC2)n(O)c(=O)c1`, for which the Potency in experiment [6] is 5.73 µM (active); in [20] it was 7.21 µM (active); in experiment [9], 5.73 µM (active); in experiment [10] it was 2.28 µM (active); in experiment [11] it was 5.73 µM (active). Besides, in experiment [18], the Potency result is “inactive”.

For `Cc1ncc([N+](=O)[O-])n1CC(C)O` (centres undefined), the Potency entry in experiment [2], in [3], in experiment [4], in experiment [5], in [6] and in experiment [7] was “inactive” throughout. Further, the Potency entry in experiment [8], in experiment [9], in experiment [10], in experiment [11], in experiment [12] and in experiment [13] was “inactive” each time. Besides, the Potency result in experiment [14], in experiment [15], in [16], in experiment [17], in experiment [18] and in experiment [19] was “inactive” throughout.

Regarding `N=C(N)c1ccc2cc(OC(=O)c3ccc(N=C(N)N)cc3)ccc2c1`, the Potency was 4.47 µM (active) in experiment [7], 4.78 µM (active) in experiment [9] and 7.57 µM (active) in experiment [15].

For the compound `CC[C@]1(O)C[C@H]2CN(CCc3c([nH]c4ccccc34)[C@@](C(=O)OC)(c3cc4c(cc3OC)N(C=O)[C@H]3[C@@](O)(C(=O)OC)[C@H](OC(C)=O)[C@]5(CC)C=CCN6CC[C@]43[C@@H]65)C2)C1`, the Potency in experiment [1] was 0.0794 µM (active); in [7], 0.0708 µM (active); in experiment [8], 3.38 µM (active); in [20], 3.01 µM (active); in [14] it was 1.78 µM (active); in experiment [17] it was 3.38 µM (active). Further, the Potency in [18] is 0.199 µM (active).

With `O=C(O)c1cn(-c2ccc(F)cc2)c2cc(N3CCNCC3)c(F)cc2c1=O`, the Potency result in experiment [4], in [16], in experiment [17] and in experiment [19] was “inactive” each time.

With `CN1CCC(=C2c3ccccc3CCc3sccc32)CC1`, the Potency result in [2], in [20], in [10], in experiment [12] and in experiment [19] was “inactive” each time. The Potency in experiment [15] was 4.78 µM (active); in experiment [16], 4.26 µM (active); in [18], 5.01 µM (active).

On to `Cc1nc(Nc2ncc(C(=O)Nc3c(C)cccc3Cl)s2)cc(N2CCN(CCO)CC2)n1`, for which the Potency result in experiment [1], in experiment [2], in [3], in experiment [5], in experiment [8] and in experiment [9] was “inactive” in each case. In addition, the Potency result in [10], in experiment [11], in [12], in experiment [13] and in experiment [14] was “inactive” in each case. The Potency in experiment [16] and in experiment [17] was 13.5 µM (active) in each case.

As for `CCN(CC)CCOc1ccc(Cc2ccccc2)cc1`, the Potency entry in experiment [2], in experiment [3], in experiment [4], in experiment [5], in experiment [6] and in experiment [7] was “inactive” in each case. Besides, the Potency result in [8], in experiment [20], in [9], in [10], in experiment [11] and in experiment [12] was “inactive” in each case. Further, the Potency entry in [13], in [14], in experiment [16], in [17], in [18] and in experiment [19] was “inactive” throughout.

As for `Nc1nc(Cl)nc2c1ncn2[C@H]1C[C@H](O)[C@@H](CO)O1`, the Potency result in experiment [1], in [3], in experiment [7], in experiment [14], in [18] and in [19] was “inactive” throughout.
